Results as given in the supplement of paper PMC11732987, “Enantioselective OTUD7B fragment discovery through chemoproteomics screening and high-throughput optimisation” (Communications Chemistry, 2025).

Tests used:
Experiment in all cases: log2 ratio of Biotin-Ahx-Ub-VS probe labelling (fragment/DMSO); higher = less target engagement (more negative = stronger competition), active = hit call of the paper (q ≤ 0.05, log2 ratio ≤ -1)
Settings in all cases: compound concentration: 200 uM; treatment time: 3 h
USP34 = USP34 (UniProt Q70CQ2)
Method in brief: (§1)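 Fragment (200 µM) or vehicle was incubated for 3 h with triplicate HEK293T lysate samples of 495 µg, which were then treated with Biotin-Ahx-Ub-VS at 0.5 µM final for 1 h. Labelled DUBs were enriched on NeutrAvidin, digested with LysC and trypsin, and analysed by diaPASEF LC-MS/MS. Values are average log2 fragment/vehicle ratios from an unpaired t-test on global-median-normalised Spectronaut label-free quantities, using proteins with ≥2 unique peptides.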

USP36 = biological target: T1, USP36 (UniProt Q9P275)
T1 sequence (whole entry): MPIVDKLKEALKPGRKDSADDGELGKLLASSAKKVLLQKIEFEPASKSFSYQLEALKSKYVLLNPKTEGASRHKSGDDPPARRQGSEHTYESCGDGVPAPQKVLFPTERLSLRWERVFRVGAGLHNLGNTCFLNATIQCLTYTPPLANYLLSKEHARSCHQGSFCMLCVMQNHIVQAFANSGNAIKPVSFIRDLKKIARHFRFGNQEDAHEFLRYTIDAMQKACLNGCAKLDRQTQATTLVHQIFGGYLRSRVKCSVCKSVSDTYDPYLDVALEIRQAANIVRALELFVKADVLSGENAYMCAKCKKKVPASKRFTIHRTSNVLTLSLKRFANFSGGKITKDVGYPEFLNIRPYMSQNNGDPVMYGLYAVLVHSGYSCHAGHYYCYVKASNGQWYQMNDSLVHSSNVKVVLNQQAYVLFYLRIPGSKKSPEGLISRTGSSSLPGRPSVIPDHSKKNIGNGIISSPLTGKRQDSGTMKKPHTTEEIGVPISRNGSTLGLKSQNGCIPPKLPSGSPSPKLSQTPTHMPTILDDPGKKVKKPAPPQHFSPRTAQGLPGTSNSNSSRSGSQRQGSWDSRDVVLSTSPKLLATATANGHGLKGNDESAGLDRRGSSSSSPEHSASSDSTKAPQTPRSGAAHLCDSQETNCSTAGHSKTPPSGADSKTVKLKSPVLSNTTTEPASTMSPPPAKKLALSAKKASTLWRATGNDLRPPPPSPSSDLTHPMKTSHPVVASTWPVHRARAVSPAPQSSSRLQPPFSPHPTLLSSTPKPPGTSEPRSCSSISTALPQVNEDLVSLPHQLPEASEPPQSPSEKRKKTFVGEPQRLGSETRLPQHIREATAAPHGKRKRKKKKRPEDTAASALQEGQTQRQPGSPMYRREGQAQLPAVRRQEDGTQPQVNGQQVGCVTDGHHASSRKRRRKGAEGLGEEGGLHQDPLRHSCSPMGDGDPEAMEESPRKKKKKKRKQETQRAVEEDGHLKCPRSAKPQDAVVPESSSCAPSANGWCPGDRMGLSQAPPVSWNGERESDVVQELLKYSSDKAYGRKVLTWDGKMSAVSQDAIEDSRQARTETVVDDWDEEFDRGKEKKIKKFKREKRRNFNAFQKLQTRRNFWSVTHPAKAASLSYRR
Method in brief: as §1

USP38 = biological target: T2, USP38 (UniProt Q8NB14)
T2 sequence (whole entry): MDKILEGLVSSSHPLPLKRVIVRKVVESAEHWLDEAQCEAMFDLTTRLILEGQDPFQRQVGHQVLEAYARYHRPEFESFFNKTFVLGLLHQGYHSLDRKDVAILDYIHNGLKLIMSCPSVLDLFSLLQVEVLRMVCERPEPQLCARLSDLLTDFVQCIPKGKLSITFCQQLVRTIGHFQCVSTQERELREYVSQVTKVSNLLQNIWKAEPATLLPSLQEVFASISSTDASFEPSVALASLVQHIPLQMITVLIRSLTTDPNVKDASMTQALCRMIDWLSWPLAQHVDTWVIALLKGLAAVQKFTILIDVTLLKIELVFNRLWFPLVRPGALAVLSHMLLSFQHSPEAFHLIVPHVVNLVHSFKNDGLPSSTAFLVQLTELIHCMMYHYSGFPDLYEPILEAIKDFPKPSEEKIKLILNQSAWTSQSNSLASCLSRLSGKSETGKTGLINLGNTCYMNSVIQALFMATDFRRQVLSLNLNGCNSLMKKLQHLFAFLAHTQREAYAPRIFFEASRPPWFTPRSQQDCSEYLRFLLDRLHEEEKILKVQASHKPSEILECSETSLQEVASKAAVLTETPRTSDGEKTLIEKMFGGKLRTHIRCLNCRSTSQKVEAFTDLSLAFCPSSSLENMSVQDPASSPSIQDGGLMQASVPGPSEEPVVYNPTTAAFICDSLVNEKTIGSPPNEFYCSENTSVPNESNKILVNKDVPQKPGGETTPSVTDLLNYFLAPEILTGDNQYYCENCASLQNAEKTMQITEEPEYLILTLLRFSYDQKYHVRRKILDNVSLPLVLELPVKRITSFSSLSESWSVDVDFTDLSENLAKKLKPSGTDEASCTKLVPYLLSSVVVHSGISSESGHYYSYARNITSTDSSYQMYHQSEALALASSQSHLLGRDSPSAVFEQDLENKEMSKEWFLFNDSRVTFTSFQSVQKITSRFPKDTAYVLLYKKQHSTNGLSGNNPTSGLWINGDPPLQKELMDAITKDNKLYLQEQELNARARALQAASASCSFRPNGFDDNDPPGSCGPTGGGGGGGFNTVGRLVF
Method in brief: as §1

USP39 = biological target: T3, USP39 (UniProt Q53GS9)
T3 sequence (whole entry): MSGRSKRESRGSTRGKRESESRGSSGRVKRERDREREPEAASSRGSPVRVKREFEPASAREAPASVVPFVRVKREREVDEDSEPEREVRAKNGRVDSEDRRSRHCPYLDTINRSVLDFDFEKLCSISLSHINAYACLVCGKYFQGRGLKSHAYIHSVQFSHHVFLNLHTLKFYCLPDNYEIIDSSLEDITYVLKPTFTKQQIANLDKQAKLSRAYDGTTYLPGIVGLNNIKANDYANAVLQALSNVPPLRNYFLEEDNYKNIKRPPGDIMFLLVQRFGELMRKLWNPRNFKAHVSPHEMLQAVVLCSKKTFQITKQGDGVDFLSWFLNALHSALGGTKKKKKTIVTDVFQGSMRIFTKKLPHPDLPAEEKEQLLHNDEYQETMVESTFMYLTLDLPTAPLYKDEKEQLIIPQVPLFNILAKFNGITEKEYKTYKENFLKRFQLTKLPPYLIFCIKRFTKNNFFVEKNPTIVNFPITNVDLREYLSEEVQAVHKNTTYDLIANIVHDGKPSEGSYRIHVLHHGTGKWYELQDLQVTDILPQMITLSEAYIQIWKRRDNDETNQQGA
Method in brief: as §1

USP4 = biological target: T4, USP4 (UniProt Q13107)
T4 sequence (whole entry): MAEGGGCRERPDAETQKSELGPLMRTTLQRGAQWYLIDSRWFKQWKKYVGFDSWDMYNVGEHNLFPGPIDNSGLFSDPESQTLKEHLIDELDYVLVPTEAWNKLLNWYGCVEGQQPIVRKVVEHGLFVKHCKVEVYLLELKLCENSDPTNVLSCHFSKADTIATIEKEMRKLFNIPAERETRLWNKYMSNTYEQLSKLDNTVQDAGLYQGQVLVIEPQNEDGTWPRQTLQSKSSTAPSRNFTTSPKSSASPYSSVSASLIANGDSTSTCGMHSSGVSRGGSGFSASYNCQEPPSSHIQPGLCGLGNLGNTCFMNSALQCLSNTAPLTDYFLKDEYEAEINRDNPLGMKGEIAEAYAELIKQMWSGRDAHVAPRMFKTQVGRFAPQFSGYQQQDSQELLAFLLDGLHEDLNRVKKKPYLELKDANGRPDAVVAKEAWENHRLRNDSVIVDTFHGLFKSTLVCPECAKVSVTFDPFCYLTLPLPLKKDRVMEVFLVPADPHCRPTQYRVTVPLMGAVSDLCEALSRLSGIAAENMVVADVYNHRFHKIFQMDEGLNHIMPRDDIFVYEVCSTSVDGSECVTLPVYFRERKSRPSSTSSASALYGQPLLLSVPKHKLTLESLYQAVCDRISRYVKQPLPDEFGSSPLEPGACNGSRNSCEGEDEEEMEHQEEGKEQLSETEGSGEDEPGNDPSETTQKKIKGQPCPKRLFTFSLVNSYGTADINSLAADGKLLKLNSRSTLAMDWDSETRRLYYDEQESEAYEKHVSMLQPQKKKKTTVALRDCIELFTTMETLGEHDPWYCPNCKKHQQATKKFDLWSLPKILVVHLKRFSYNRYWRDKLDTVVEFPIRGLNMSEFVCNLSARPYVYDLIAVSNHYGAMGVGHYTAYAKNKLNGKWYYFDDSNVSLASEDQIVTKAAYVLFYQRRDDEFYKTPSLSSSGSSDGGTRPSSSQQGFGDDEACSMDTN
Method in brief: as §1

Measured: log2 ratio of Biotin-Ahx-Ub-VS probe labelling

Chain of USP34 (Q70CQ2 whole entry, the tested form may be a part): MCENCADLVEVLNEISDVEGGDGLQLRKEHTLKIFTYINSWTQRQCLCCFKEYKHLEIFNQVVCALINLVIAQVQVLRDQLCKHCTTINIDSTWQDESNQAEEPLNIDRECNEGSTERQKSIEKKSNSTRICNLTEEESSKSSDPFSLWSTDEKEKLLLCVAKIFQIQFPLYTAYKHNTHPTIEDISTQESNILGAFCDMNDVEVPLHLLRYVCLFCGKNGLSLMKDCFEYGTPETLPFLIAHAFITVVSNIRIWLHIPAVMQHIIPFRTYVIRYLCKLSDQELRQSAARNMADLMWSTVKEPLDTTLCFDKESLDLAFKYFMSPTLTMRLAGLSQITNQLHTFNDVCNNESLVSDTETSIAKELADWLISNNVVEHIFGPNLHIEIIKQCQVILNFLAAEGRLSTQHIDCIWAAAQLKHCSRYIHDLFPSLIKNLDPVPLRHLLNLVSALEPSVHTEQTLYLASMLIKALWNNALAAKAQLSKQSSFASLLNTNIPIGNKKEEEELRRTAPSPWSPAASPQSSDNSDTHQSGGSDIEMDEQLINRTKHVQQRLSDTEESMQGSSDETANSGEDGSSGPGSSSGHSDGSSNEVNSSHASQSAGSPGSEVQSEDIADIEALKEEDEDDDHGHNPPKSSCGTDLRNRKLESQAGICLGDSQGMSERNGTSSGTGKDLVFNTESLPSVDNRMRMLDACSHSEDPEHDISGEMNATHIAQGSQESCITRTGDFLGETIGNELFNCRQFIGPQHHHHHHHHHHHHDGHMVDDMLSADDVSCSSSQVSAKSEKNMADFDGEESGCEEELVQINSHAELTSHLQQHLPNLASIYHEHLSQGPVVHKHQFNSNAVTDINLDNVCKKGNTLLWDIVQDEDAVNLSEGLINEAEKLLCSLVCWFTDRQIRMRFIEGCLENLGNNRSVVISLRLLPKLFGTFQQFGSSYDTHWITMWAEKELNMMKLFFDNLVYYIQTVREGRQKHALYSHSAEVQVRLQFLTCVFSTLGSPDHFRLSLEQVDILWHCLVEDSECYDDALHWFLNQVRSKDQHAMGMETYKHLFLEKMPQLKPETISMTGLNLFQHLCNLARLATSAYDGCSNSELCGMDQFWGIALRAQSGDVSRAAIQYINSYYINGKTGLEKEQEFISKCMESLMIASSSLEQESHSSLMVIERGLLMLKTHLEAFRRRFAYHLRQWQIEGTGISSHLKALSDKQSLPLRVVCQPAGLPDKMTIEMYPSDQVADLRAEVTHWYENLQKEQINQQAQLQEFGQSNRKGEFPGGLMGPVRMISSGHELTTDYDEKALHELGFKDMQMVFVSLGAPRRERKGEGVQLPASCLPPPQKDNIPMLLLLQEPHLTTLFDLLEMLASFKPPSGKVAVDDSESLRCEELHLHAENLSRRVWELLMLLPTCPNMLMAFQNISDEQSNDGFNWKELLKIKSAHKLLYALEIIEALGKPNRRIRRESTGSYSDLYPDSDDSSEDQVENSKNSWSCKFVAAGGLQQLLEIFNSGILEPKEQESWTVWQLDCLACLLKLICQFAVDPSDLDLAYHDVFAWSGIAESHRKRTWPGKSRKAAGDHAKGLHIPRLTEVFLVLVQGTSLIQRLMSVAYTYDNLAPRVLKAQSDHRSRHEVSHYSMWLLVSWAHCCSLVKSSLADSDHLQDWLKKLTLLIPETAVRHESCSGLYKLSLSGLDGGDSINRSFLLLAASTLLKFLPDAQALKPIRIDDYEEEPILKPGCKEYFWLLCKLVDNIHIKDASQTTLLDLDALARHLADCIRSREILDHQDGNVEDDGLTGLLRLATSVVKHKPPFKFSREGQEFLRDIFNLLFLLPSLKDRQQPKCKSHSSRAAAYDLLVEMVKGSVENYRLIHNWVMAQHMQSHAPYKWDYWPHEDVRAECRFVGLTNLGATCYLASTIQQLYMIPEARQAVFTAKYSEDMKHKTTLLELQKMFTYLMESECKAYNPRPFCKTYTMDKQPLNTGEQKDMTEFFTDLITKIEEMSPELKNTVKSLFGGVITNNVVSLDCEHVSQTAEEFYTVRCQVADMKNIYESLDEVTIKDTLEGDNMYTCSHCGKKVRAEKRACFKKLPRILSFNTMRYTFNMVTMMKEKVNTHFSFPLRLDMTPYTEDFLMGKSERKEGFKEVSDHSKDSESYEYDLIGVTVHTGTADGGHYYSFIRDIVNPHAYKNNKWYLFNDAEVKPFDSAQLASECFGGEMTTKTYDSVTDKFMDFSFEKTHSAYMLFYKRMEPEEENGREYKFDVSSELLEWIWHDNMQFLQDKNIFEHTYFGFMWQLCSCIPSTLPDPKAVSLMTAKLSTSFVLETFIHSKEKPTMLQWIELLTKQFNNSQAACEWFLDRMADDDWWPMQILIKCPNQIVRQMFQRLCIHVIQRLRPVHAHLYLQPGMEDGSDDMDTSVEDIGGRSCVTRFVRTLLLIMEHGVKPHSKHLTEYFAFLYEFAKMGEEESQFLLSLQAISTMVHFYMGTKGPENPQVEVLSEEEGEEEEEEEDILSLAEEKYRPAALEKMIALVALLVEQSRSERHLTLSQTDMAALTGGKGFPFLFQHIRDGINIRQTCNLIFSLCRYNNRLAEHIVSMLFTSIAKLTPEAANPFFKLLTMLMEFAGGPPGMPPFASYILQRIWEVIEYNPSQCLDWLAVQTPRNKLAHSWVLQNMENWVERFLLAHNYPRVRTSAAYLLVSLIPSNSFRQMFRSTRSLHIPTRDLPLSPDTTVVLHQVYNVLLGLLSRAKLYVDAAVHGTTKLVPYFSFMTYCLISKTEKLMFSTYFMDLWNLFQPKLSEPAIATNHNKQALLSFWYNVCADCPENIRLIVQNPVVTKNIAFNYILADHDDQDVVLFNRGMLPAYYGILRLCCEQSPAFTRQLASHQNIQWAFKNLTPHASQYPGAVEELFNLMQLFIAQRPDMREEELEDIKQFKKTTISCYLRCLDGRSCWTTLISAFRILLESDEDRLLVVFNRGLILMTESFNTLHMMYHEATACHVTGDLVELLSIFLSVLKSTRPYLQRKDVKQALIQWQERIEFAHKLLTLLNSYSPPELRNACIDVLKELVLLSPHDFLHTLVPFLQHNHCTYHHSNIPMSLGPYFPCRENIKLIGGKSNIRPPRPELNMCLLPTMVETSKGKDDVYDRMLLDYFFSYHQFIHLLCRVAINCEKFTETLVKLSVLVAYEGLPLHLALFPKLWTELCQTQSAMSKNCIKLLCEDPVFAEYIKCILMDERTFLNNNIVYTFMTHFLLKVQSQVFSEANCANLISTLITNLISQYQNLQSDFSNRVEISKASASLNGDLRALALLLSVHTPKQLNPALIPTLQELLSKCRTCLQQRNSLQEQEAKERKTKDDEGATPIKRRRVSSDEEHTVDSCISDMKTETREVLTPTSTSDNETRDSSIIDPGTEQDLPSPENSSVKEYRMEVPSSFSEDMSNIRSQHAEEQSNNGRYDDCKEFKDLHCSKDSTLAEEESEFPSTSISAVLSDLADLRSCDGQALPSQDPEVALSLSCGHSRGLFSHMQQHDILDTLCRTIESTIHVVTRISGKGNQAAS

CN(C)S(=O)(=O)c1ccccc1CNC(=O)CCl
inactive: USP34 0.137 | USP36 -0.00554 | USP38 0.218 | USP39 0.237 | USP4 -0.0523
